Source: PubChem BioAssay
The list is not random: actives were taken first. Their share in the collection is about 12%.
BAZ2B block = inhibitors of human BAZ2B bromodomain. Q9UIF8. AlphaScreen BAZ2B-H3K14Ac peptide displacement. Potency, µM (top dose mostly 114 µM), for the others: top-dose activity change, negative = inhibition, hits mostly inhibitors. actives 4.4% (n = 360,000). AID 504333; also: % is scaled to controls: 0 for no effect and ±100 for the full control effect; nearly all actives have a fitted effect of over 60% in size
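Compounds, titrated to a top concentration of 110 uM, were incubated 30 min at room temperature with preformed BAZ2B/acetyl-K14 H3 peptide complex (50 nM each). Proximity signal was measured by AlphaScreen after 20 min with beads.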
JMJD2A Tudor inh = JMJD2A Tudor domain (human) inhibition. O75164. AlphaScreen JMJD2A-Tudor / H3K4me3 peptide binding. Potency, µM (series often up to 114 µM), inactives show top-dose activity change, negative = inhibition, hits mostly inhibitors. actives 4.4% (n = 390,000). AID 504339; also: % is scaled to controls: 0 for no effect and ±100 for the full control effect; nearly all actives have a fitted effect of over 50% in size
Sfp inh = inhibitors of Bacillus subtilis Sfp phosphopantetheinyl transferase. Q9F4F7. Biochemical Sfp PPTase activity, qHTS. Potency, µM, without a hit: largest response in the series, negative = inhibition, most hits filed as inhibitors. actives 3.5% (n = 310,000). AID 1490;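 also: the enzyme is Sfp with the accession as filed and its product quenches rhodamine fluorescence; 0% = enzyme reaction without inhibitor and -100% = no enzyme wells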
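After 15 min at room temperature with compound, 15 nM Sfp received 5 uM rhodamine-CoA plus 12.5 uM BHQ-2-ybbR (50 mM Hepes pH 7.6, 10 mM MgCl2). Rate came from the fluorescence difference over 30 min, ex 525/em 598 nm.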
G9a block = inhibitors of human histone lysine methyltransferase G9a; Q96KQ7; G9a H3K9 monomethylation, AlphaScreen, 2 h; Potency, µM (titrated, usually from 102 µM), for inactives: at the top dose activity, negative = inhibition, usual class: inhibitors; actives 8.8% (n = 350,000); also: % is scaled to controls: 0 for no effect and ±100 for the full control effect; nearly all actives have a fitted effect of over 75% in size
Target sequence (Q96KQ7 913-1193 limits assumed): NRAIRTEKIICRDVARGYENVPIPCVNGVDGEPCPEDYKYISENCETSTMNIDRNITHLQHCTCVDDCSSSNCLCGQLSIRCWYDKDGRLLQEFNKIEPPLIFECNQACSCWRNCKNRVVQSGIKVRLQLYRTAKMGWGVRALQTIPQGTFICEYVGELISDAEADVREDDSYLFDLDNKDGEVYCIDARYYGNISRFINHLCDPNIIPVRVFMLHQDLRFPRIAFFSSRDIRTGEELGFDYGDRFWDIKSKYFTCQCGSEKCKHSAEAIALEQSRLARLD
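AlphaScreen read-out: biotin-H3K9 peptide (500 nM) methylation by 20 nM enzyme with 20 uM SAM, 2 h at room temperature after 15 min compound preincubation; anti-monomethyl H3K9 antibody plus donor/acceptor beads, 10 min dark.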
HP1b binding inh = inhibitors of HP1-beta chromodomain binding to methylated histone tails. P83916. AlphaScreen HP1-beta / biotin-H3K9me3 peptide binding. Potency, µM (doses to about 114 µM), for the others: top-dose activity change, negative = inhibition, usual class: inhibitors. actives 0.56% (n = 390,000). AID 540317; also: nearly all actives have a fitted effect of over 70% in size
Target sequence (P83916 whole entry, looked up): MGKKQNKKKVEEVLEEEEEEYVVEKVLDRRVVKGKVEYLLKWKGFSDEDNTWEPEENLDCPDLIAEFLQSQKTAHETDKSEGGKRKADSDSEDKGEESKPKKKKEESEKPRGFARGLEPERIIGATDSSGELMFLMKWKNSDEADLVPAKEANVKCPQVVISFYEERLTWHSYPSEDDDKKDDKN
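Compound inhibition of the preformed complex between 50 nM HP1-beta and 50 nM biotinylated H3K9me3 peptide was read by AlphaScreen. Buffer was PBS pH 7.4 with 0.01% Tween-20. Incubations ran 30 min at room temperature, with 10 ug/mL donor/acceptor beads.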
An asterisk follows results filed as active; [ ] = another dose, or the depositor's remark. Calls follow the shape of the dose curve; as a rule, active = well fitted curve in the direction sought with a large enough effect; inconclusive = small, poorly fitted or top-dose-only effect, or another doubt; inactive = no such curve, though single readings can be large; an effect the other way counts as inactive or inconclusive. Potency is read from the fitted curve at half-maximal effect.

What do the screens show for `CC(=O)N[C@@H](Cc1ccc(O)cc1)C(=O)O`?
Sfp inh: 18%; G9a block: 23%[59 µM]

What do the screens show for `CC1CCCN(C(=O)C2CCN(CCCc3ccccc3)CC2)C1` (stereo not given)?
BAZ2B block: inconclusive; JMJD2A Tudor inh: 3.5µM*; Sfp inh: inconclusive; G9a block: 16µM*; HP1b binding inh: inconclusive

Results for CCN(CC)S(=O)(=O)c1ccc2c(c1)nc(SCC(=O)N(C)C1CCS(=O)(=O)C1)n2CC (stereo not given) ?
BAZ2B block: -21%; JMJD2A Tudor inh: -16%; G9a block: inconclusive; HP1b binding inh: -2%

What do the screens show for `COc1ccc(CCNC(=O)C2c3ccccc3C(=O)N2Cc2ccccc2)cc1OC` (stereo not given)?
BAZ2B block: 5%; JMJD2A Tudor inh: -2%; G9a block: 6%[59 µM]; HP1b binding inh: 25%

Results for O=C(CNC(=O)c1ccc2c(c1)OCO2)Nc1ncccc1O ?
BAZ2B block: inconclusive; JMJD2A Tudor inh: 56µM*; G9a block: inconclusive; HP1b binding inh: 5%

Results for O=c1cc(-c2ccccc2)oc2cc(O)ccc12 ?
JMJD2A Tudor inh: -13%; Sfp inh: -21%; HP1b binding inh: 40%

How did O=C(CSc1nnc(-c2ccccc2F)n1C1CCCCC1)Nc1cc(C(=O)O)ccc1Cl do in these assays?
JMJD2A Tudor inh: -2%; HP1b binding inh: 44%

How did COc1cccc(C2c3c(ncn(CCN4CCOCC4)c3=N)Oc3ccc4ccccc4c32)c1 (stereo not given) do in these assays?
JMJD2A Tudor inh: -35%

How did CN1CCN(NC(=O)CN2C(=O)/C(=C/c3ccccc3F)SC2=S)CC1 do in these assays?
BAZ2B block: inconclusive; Sfp inh: -28%; G9a block: 50µM*

Results for c1ccc(-c2nc(NCC3CCCO3)c3ccccc3n2)nc1 (stereo not given) ?
BAZ2B block: inconclusive; JMJD2A Tudor inh: 89µM*; Sfp inh: inconclusive; G9a block: 11%[59 µM]; HP1b binding inh: 53%

How did COc1cc(NC2c3ccccc3C(=O)N2Cc2ccc3c(c2)OCO3)cc(OC)c1OC (stereo not given) do in these assays?
BAZ2B block: -28%; JMJD2A Tudor inh: -32%; Sfp inh: 8%; G9a block: inconclusive; HP1b binding inh: 7%

Results for CCC1=NN(C(=O)c2ccc(C)cc2)C(O)(c2ccc(Br)cc2)C1 (stereo not given) ?
BAZ2B block: inconclusive; JMJD2A Tudor inh: -32%; Sfp inh: 13%; G9a block: 23%[59 µM]; HP1b binding inh: 14%

What do the screens show for `O=C1NC(=Nc2ccc(Cl)cc2)/C(=C/c2ccco2)S1`?
BAZ2B block: 50µM*; JMJD2A Tudor inh: 11µM*; Sfp inh: 50µM*; G9a block: 3.2µM*; HP1b binding inh: -1%

What do the screens show for `CCCC(C)(C)C(=O)Nc1ccc(Cl)cc1`?
Sfp inh: -5%

How did CCOC(=O)c1c(C)[nH]c(C2=NNC(=Nc3ccccc3)SC2)c1C do in these assays?
BAZ2B block: -37%; JMJD2A Tudor inh: inconclusive; Sfp inh: 40µM*; G9a block: 45µM*; HP1b binding inh: inconclusive

Results for CCCCC1CCC(C(=O)OCC(=O)N(CCOC)c2c(N)n(Cc3ccccc3)c(=O)[nH]c2=O)CC1 (stereo not given) ?
BAZ2B block: 8%; JMJD2A Tudor inh: -5%; G9a block: 1%[0.501 µM]; HP1b binding inh: 24%

Results for Cc1ccc(S(=O)(=O)N2CCN(c3nc(-c4cncn4C)nc4ccccc34)CC2)cc1 ?
JMJD2A Tudor inh: inconclusive; HP1b binding inh: -2%

What do the screens show for `CCC(=O)N(Cc1ccc(S(N)(=O)=O)cc1)C1CC(=O)N(c2ccc(OC)cc2)C1=O` (stereo not given)?
BAZ2B block: -3%; JMJD2A Tudor inh: -11%; Sfp inh: -9%; G9a block: 8.9µM*; HP1b binding inh: 59%

Results for COc1cccc(C2=CC(c3ccccc3)n3ncnc3N2)c1 (stereo not given) ?
BAZ2B block: 56µM*; Sfp inh: 0%; G9a block: inconclusive

How did CC(C)N=C1NN=C(c2ccc(Cl)c(Cl)c2)CS1 do in these assays?
BAZ2B block: inconclusive; JMJD2A Tudor inh: inconclusive; Sfp inh: 0%; G9a block: 45µM*; HP1b binding inh: -11%

How did Cc1sc(N)c(C(=O)c2ccccc2Cl)c1C do in these assays?
BAZ2B block: 45µM*; JMJD2A Tudor inh: inconclusive; Sfp inh: -10%; G9a block: 17%[12.7 µM]; HP1b binding inh: inconclusive

How did CCCN=Cc1sc2ccc(OCC)cc2c1O do in these assays?
JMJD2A Tudor inh: -33%; Sfp inh: 50µM*; G9a block: inconclusive; HP1b binding inh: -8%

Results for O=C(Nc1cccc(C(F)(F)F)c1)c1ccc2nc(-c3ccco3)c(-c3ccco3)nc2c1 ?
BAZ2B block: 50µM*; JMJD2A Tudor inh: 20µM*; Sfp inh: 28µM*; G9a block: inconclusive; HP1b binding inh: -92%

How did O=C(O)C(Cc1ccc(Cl)cc1)Sc1nc2ccccc2[nH]1 (stereo not given) do in these assays?
BAZ2B block: -1%; JMJD2A Tudor inh: -2%; Sfp inh: -8%; G9a block: 50µM*; HP1b binding inh: -11%

Results for O=C1C(O)=C(O)C(=O)c2ccccc21 ?
JMJD2A Tudor inh: 56µM*; HP1b binding inh: inconclusive

How did CCC(=O)Nc1nnc(SCC(=O)c2ccc3c(c2)Cc2ccccc2-3)s1 do in these assays?
BAZ2B block: 4%; JMJD2A Tudor inh: -15%; Sfp inh: 56µM*; G9a block: inconclusive; HP1b binding inh: 17%

Results for Cc1occc1-c1nnc(SCC(=O)N2CCOCC2)n1Cc1ccco1 ?
BAZ2B block: 14%; JMJD2A Tudor inh: -8%; Sfp inh: 89µM*; G9a block: -4%[59 µM]; HP1b binding inh: 48%

Results for O=c1c(CCc2ccccc2)nc2cnc(N3CCOCC3)nc2n1C[C@H]1CCCO1 ?
Sfp inh: 12%; G9a block: 7%[12.7 µM]

What do the screens show for `O=C1[C@H]2[C@H]3[C@H](O)[C@H](O)C/C(=N\OC[C@@H](O)COCc4ccco4)[C@@H]3CC[C@H]2C(=O)N1c1ccc(F)cc1F`?
BAZ2B block: -33%; Sfp inh: 3%; G9a block: 50µM*
